Screening data (PubChem)
A selection: hits, their analogues and other compounds. The true share with any hit is near 1.4%.
CRFR2-BP ag = agonists of human CRF-binding protein/CRF-R2 receptor complex | HEK293 CRF-R2/CRF-BP, calcium dye fluorescence (FLIPR); percent of saturating CRF peptide response | AID 588473 | activation, % at 13.2 µM | actives 0.46% (n = 350,000);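 active means activation of at least 50%, plus an integration ratio under a set limit after plate pattern correction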;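 further: plate controls were neutral control wells without compound for no effect and CRF at EC100 for full effect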
IDE cell activ = activators of human insulin-degrading enzyme in cells; actives 0.073% (n = 340,000); activation, % at 5.96 µM; HEK cells, FAbeta-B cleavage, fluorescence polarization; 0% vehicle, 100% cell-free pure enzyme wells;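 active means activation above the mean of all tested compounds plus 3 SD, set per screening campaign, cut at about 17% in these data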
TPT1 inh = inhibitors of Candida albicans tRNA 2'-phosphotransferase TPT1; recombinant caTPT1, FP RNA substrate dephosphorylation; inhibition, % at 5 µM; actives 0.81% (n = 300,000); AID 1962;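 active means inhibition above the mean of all tested compounds plus 3 SD, set per screening campaign, cut at about 24% in these data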;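 further: plate controls were DMSO alone for no effect and ferristatin control at 100 nM for full effect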
IDE inh = cellular human IDE inhibition; P14735; HEK cells, FAbetaB cleavage, fluorescence polarization; inhibition, % at 5.59 µM; actives 0.41% (n = 320,000); AID 434962;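 active means percent inhibition above the average of all tested compounds plus 3 SD, set per screening campaign, cut at about 16% in these data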;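 further: IDE supplied by intact live HEK cells; FP after avidin binding of uncleaved biotin substrate so inhibition keeps polarization high; 0% = DMSO wells and 100% = 60 µM reference IDE inhibitor Ii1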
HNF4A DNA FP = change in binding of human HNF4 alpha to DNA; P41235; HNF4a-FITC DNA binding, fluorescence polarization, 1 h; activity change, % at 10 µM; actives 0.3% (n = 360,000); AID 1224865; in the data active means activity change above about 30%, passing the limit was not always enough
Target sequence (P41235 whole entry, looked up): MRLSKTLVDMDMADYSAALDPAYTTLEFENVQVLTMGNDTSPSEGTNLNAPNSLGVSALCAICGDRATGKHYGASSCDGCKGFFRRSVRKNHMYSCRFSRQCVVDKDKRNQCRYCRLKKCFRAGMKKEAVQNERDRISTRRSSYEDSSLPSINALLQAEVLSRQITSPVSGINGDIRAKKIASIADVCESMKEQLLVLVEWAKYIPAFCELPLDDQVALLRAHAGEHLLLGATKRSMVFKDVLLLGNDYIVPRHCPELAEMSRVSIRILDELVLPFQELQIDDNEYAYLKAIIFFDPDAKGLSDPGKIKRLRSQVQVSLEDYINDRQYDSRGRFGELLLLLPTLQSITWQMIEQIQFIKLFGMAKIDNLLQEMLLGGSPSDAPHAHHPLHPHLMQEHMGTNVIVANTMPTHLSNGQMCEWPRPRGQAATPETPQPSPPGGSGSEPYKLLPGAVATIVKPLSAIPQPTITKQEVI
* hit, by the source's call.

What do the screens show for `Nc1c(S(=O)(=O)c2ccccc2)c2nc3ccccc3nc2n1Cc1ccco1`?
CRFR2-BP ag: 65.4*; IDE cell activ: -14.1; TPT1 inh: 20.5; IDE inh: 2.2; HNF4A DNA FP: -4.6

What do the screens show for `COC(=O)Cc1cc(=O)oc2cc(OC)ccc12`?
CRFR2-BP ag: 0.9; IDE cell activ: 7.5; TPT1 inh: 0.2; IDE inh: 4.5; HNF4A DNA FP: 1.9

What do the screens show for `Cc1cccc(N2CCN(C(=S)Nc3ccc4nc(N5CCN(C)CC5)cc(C)c4c3)CC2)c1C`?
CRFR2-BP ag: 1.2; IDE cell activ: -0.8; HNF4A DNA FP: 59.2*

Results for CC1(C)C[C@H](O)[C@@]23C[C@@H](OC2=O)[C@]2(C)C(=CCC4[C@@]5(C)CC[C@H](O)C(C)(C)C5CC[C@]42C)[C@@H]3C1 (some centres not stated) ?
CRFR2-BP ag: 73.5*; TPT1 inh: -0.5; IDE inh: -1.9

Results for COc1nc(Nc2nc3ccccc3c(=O)[nH]2)nc2ccc(C)cc12 ?
CRFR2-BP ag: 1.4; IDE cell activ: 9.6; TPT1 inh: -2.5; IDE inh: 2.6; HNF4A DNA FP: 275.2*

What do the screens show for `CCOC(=O)/C(C#N)=C\c1ccc(O)c(OC)c1`?
CRFR2-BP ag: -0.2; IDE cell activ: 1.0; TPT1 inh: 8.8; IDE inh: -1.8; HNF4A DNA FP: 5.3

Results for CCOC(=O)c1ccc(-c2ccc(/C=N/NC(=O)CN(c3cccc(C)c3)S(C)(=O)=O)o2)cc1 ?
CRFR2-BP ag: 0.6; IDE cell activ: 9.1; TPT1 inh: -2.4; IDE inh: 6.9; HNF4A DNA FP: 3.3

How did Cc1cccc(-n2c(C)cc(C=C3C(=O)c4ccccc4C3=O)c2C)c1 do in these assays?
CRFR2-BP ag: 51.2*; IDE cell activ: 1.6; TPT1 inh: 7.6; IDE inh: 6.2; HNF4A DNA FP: -69.0

What do the screens show for `CCOC(=O)C(=CNc1nc(-c2ccc3ccccc3c2)cs1)C(=O)OCC`?
CRFR2-BP ag: 2.0; IDE cell activ: -0.9; TPT1 inh: 0.5; IDE inh: 0.7; HNF4A DNA FP: -1.5

What do the screens show for `COc1cc(/C=C2\CCC/C(=C\c3ccc(O)c(OC)c3)C2=O)ccc1O`?
CRFR2-BP ag: -10.2; IDE cell activ: -4.8; TPT1 inh: 10.7; IDE inh: -1.1; HNF4A DNA FP: -3.0

How did C#CCOCCOCCOCCNc1nc(N2CCN(C(=O)CCCCCCCCCCNC(=O)Cn3cc(CCCCCN)nn3)CC2)nc(N2CCN(C(=O)CCCCCCCCCCNC(=O)Cn3cc(C[C@@H](C)O)nn3)CC2)n1 do in these assays?
CRFR2-BP ag: 31.4; IDE cell activ: 22.1*; TPT1 inh: -2.3; IDE inh: 1.6; HNF4A DNA FP: 6.6

What do the screens show for `COc1ccc(-c2csc(NC(=O)CCS(=O)(=O)c3ccccc3)n2)c(OC)c1`?
CRFR2-BP ag: -0.1; IDE cell activ: -0.1; TPT1 inh: 3.5; IDE inh: -5.8; HNF4A DNA FP: 4.2

How did CCOC(=O)/C(=C/c1ccc(N2CCC(c3ccccc3)=N2)cc1)C(C)=O do in these assays?
CRFR2-BP ag: 253.8*; IDE cell activ: -17.9; HNF4A DNA FP: 29.2

What do the screens show for `CN1/C(=C\C=C(C#N)C#N)C(C)(C)c2ccccc21`?
CRFR2-BP ag: 84.1*; IDE cell activ: -3.1; TPT1 inh: 17.1; IDE inh: 7.8; HNF4A DNA FP: -116.8

Results for C=CCN(C(=O)c1csnn1)C(C(=O)NC(C)(C)C)c1ccncc1 (configuration not stated) ?
CRFR2-BP ag: -0.1; IDE cell activ: 1.5; TPT1 inh: 0.2; IDE inh: 0.1; HNF4A DNA FP: 1.2

Results for COP(=O)(OC)c1nc(-c2ccc([N+](=O)[O-])cc2)oc1N1CCCCC1 ?
CRFR2-BP ag: 54.3*; IDE cell activ: -1.6; TPT1 inh: 15.6; IDE inh: 0.6; HNF4A DNA FP: 1.1

What do the screens show for `COc1ccc(OCCNc2cc(N3CCOCC3)ccc2[N+](=O)[O-])cc1`?
CRFR2-BP ag: -0.5; IDE cell activ: 20.4*; TPT1 inh: -0.5; IDE inh: -8.3; HNF4A DNA FP: 0.0

What do the screens show for `CSc1nc(O)c(C(c2cccc([N+](=O)[O-])c2)c2c(O)nc(SC)[nH]c2=O)c(=O)[nH]1`?
CRFR2-BP ag: 0.1; IDE cell activ: -2.9; TPT1 inh: 2.4; IDE inh: -0.9; HNF4A DNA FP: 0.8

Results for CC(=O)C1=C(O)C(=O)N(c2ccccn2)C1c1ccccc1[N+](=O)[O-] (configuration not stated) ?
CRFR2-BP ag: 0.3; IDE cell activ: 0.5; TPT1 inh: -3.3; IDE inh: 5.9; HNF4A DNA FP: 3.0
